# Laboratory results: the supplement of paper PMC4022240
# ± gives the standard deviation.
# T1: HaloTag-ATRX ADD domain (163-292)
# T1 chain: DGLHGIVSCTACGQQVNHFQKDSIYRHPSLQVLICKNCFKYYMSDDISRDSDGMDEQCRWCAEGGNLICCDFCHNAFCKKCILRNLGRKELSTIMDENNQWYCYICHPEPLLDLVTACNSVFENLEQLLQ
# B1: Unmod H1 variant R L V T T G V L K Q T K G (peptide)
# chain: RLVTTGVLKQTKG
# B2: Unmod H1 variant A E K N R A G S S R Q S I (peptide)
# chain: AEKNRAGSSRQSI
# B3: Unmod H1 variant P K K A P V K P K A K S S (peptide)
# chain: PKKAPVKPKAKSS
# B4: Unmod H1 variant K K A K K P K T V K A K P (peptide)
# chain: KKAKKPKTVKAKP
# B5: Unmod H1 variant K A K P V K A S K P K K A (peptide)
# chain: KAKPVKASKPKKA
# Target: T1, HaloTag-ATRX ADD domain (163-292)
# Test: peptide microarray binding signal (635 nm), min-max normalized on array (fraction of array maximum); higher = stronger binding
# Conditions: peptide region: Unmod H1 variant; binder concentration: 50 nM
# Procedure, shortened: (§1)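 Within each library, mean intensities of triplicate spots were min-max scaled to give the binding signal. The spots were histone 13-mer peptide–cellulose conjugates on nitrocellulose with a Cy3 tracer, blocked overnight at 4°C. They were then probed for 1 h at 4°C using biotin-labelled HaloTag reader fusions (10 nM to 1 μM) with streptavidin-Alexa Fluor 647 or rabbit histone antibodies (1:10,000 to 1:2,000) with anti-rabbit Alexa 647, and scanned at 635 nm for signal and 532 nm for misprints on an Axon GenePix 4000B.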
row,Binder,peptide microarray binding signal
1,B1,0.0191 ± 0.00044
2,B2,0.0112 ± 0.00071
3,B3,0.0131 ± 0.00065
4,B4,0.0134 ± 0.00092
5,B5,0.01229 ± 0.00011

# Same assay, conditions: peptide region: Unmod H1 variant; binder concentration: 500 nM
row,Binder,peptide microarray binding signal
1,B1,0.035 ± 0.0031
2,B2,0.0179 ± 0.0034
3,B3,0.0107 ± 0.00047
4,B4,0.00981 ± 0.00033
5,B5,0.00971 ± 0.00061

# Target: HaloTag-ING2 PHD (mouse Ing2 200-280)
# Test: as above
# Conditions: peptide region: Unmod H1 variant; binder concentration: 10 nM
# Procedure, shortened: as §1
row,Binder,peptide microarray binding signal
1,B1,0.0205 ± 0.0038
2,B2,0.00495 ± 0.00025
3,B3,0.00245 ± 0.0001
4,B4,0.00215 ± 4.5e-05
5,B5,0.00292 ± 7.4e-05

# Same assay, conditions: peptide region: Unmod H1 variant; binder concentration: 100 nM
row,Binder,peptide microarray binding signal
1,B1,0.0395 ± 0.0068
2,B2,0.00943 ± 0.0026
3,B3,0.00496 ± 0.0015
4,B4,0.00645 ± 0.00057
5,B5,0.00574 ± 0.00036

# Target: anti-H3K4me3 antibody ab8580
# Test: as above
# Conditions: peptide region: Unmod H1 variant; binder concentration: 1:2,000 dilution
# Procedure, shortened: as §1
row,Binder,peptide microarray binding signal
1,B1,0.00321 ± 0.00047
2,B2,0.000453 ± 4.1e-05
3,B3,0.00034 ± 2.1e-05
4,B4,0.000642 ± 1.6e-05
5,B5,0.00051 ± 8.6e-06

# Same assay, conditions: peptide region: Unmod H1 variant; binder concentration: 1:10,000 dilution
row,Binder,peptide microarray binding signal
1,B1,0.00348 ± 4.9e-05
2,B2,0.000913 ± 1.6e-05
3,B3,0.000685 ± 7.2e-06
4,B4,0.000628 ± 6.7e-06
5,B5,0.000685 ± 7.2e-06

# Target: anti-H3K9me3 antibody ab8898
# Test: as above
# Conditions: peptide region: Unmod H1 variant; binder concentration: 1:2,000 dilution
# Procedure, shortened: as §1
row,Binder,peptide microarray binding signal
1,B1,0.00151 ± 8.2e-05
2,B2,0.000544 ± 1.5e-05
3,B3,0.000362 ± 1.9e-05
4,B4,0.000151 ± 1.6e-06
5,B5,0.000196 ± 2.1e-06

# Same assay, conditions: peptide region: Unmod H1 variant; binder concentration: 1:10,000 dilution
row,Binder,peptide microarray binding signal
1,B1,0.001903 ± 1.8e-05
2,B2,0.00219 ± 0.00045
3,B3,0.000865 ± 2.4e-05
4,B4,0.000634 ± 1.2e-05
5,B5,0.000692 ± 7.3e-06
